A short description of assay [1]: qHTS RealTime-Glo MT Cell Viability Assay in HepG2 cells - 40 hour (AID 1224870). Also: nearly all actives have a fitted effect of over 50% in size. In short, it runs like this: (§1)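 Real-time viability: cells seeded at 600 per well together with NanoLuc and cell-permeant prosubstrate, compounds added after 5 h incubation. Luminescence tracked at 0, 8, 16, 24, 32 and 40 h of exposure.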
On the technique in general: qHTS replaces the single test concentration by a dilution series.

Assay [2] in a line: A CellTox Green Cytotoxicity Assay to monitor cytotoxicity in HEK293 cells - 40 hour (AID 1224871). Also: nearly all actives have a fitted effect of over 45% in size. Also: potency is read from the fitted curve at half-maximal effect. The essentials: (§2)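 Real-time, in one plate: 600 HEK293 cells/well with dead-cell DNA dye, pinned compound after 5 h, 37 C incubation over 40 h; viable cells give no appreciable fluorescence.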
The nature of assay [3]: qHTS RealTime-Glo MT Cell Viability Assay in HEK293 cells - 16 hour (AID 1224872). Also: nearly all actives have a fitted effect of over 50% in size. Also: potency is read from the fitted curve at half-maximal effect. As to activity change, negative = cytotoxicity: top concentration of the series differs between compounds. In short, it runs like this: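 Viability tracked continuously by luminescence as live cells reduce a prosubstrate for NanoLuc; HEK293 cells preincubated 5 h, compound-treated at 37 C, and read at 0, 8, 16, 24, 32 and 40 h.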
Assay [4] is described as follows: qHTS RealTime-Glo MT Cell Viability Assay in HepG2 cells - 8 hour (AID 1224873). Also: nearly all actives have a fitted effect of over 55% in size. In short, it runs like this:
as §1

The nature of assay [5]: qHTS RealTime-Glo MT Cell Viability Assay in HEK293 cells - 40 hour (AID 1224874). Also: nearly all actives have a fitted effect of over 50% in size. Also: potency is read from the fitted curve at half-maximal effect. The settings on record: RealTime-Glo luminescence; max response: stronger effect = lower value. The essentials:
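Kinetic, non-lysing viability readout. Seed HEK293 (600/well) with reagent, incubate 5 h at 37 C/5% CO2, pin 23 nL compound in DMSO, incubate at 37 C, read luminescence at 0, 8, 16, 24, 32, 40 h.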

Assay [6] can be described thus: A CellTox Green Cytotoxicity Assay to monitor cytotoxicity in HEK293 cells - 24 hour (AID 1224875). Also: nearly all actives have a fitted effect of over 45% in size. Also: potency is read from the fitted curve at half-maximal effect. As to activity change: series mostly up to about 77 µM. In short, it runs like this: as §2
A short description of assay [7]: qHTS RealTime-Glo MT Cell Viability Assay in HepG2 cells - 32 hour (AID 1224877). Also: nearly all actives have a fitted effect of over 55% in size. The essentials:
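Viability was tracked continuously by NanoLuc luminescence from prosubstrate reduced by living HepG2 cells, at successive time points over 40 h of compound exposure. Cells with reagent were preincubated 5 h at 37 °C before compound addition.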

The nature of assay [8]: A CellTox Green Cytotoxicity Assay to monitor cytotoxicity in HepG2 cells - 16 hour (AID 1224876). Also: nearly all actives have a fitted effect of over 45% in size. Also: potency is read from the fitted curve at half-maximal effect. The essentials:
(§3)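 Cytotoxicity was tracked as dead-cell DNA fluorescence in HepG2 cells treated with test compounds at 37 C; each time-point value comes from one kinetic series spanning 0, 8, 16, 24, 32 and 40 h.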

Assay [9] can be described thus: A CellTox Green Cytotoxicity Assay to monitor cytotoxicity in HepG2 cells - 40 hour (AID 1224879). Also: nearly all actives have a fitted effect of over 40% in size. Also: potency is read from the fitted curve at half-maximal effect. The essentials:
as §3

A short description of assay [10]: A CellTox Green Cytotoxicity Assay to monitor cytotoxicity in HepG2 cells - 24 hour (AID 1224878). Also: nearly all actives have a fitted effect of over 45% in size. Also: potency is read from the fitted curve at half-maximal effect. The essentials: as §3

Molecules are shown by their SMILES. Records with an inconclusive call do not appear. Unmarked numbers belong to inactive results. Calls of active or inactive are those of the source. Calls follow the shape of the dose curve; as a rule, active = well fitted curve in the direction sought with a large enough effect in the repeat runs; inconclusive = weak or mixed curves; inactive = no such curve, though single readings can be large; an effect the other way counts as inactive or inconclusive.
% is scaled to controls: 0 for no effect and ±100 for the full control effect.

As for `Nc1c(Cl)cc(Cl)cc1[N+](=O)[O-]`, the Potency result in assay [1], in [2], in assay [3], in assay [4], in assay [6] and in [7] was “inactive” throughout. Also, in [5], the max response is 7.12%.
With `CCN(Cc1cccc(S(=O)(=O)O)c1)c1ccc(C(=C2C=CC(=[N+](CC)Cc3cccc(S(=O)(=O)O)c3)C=C2)c2ccc(O)cc2S(=O)(=O)[O-])cc1`, the Potency result in assay [1], in assay [2], in assay [3], in [4], in assay [6] and in assay [8] was “inactive” throughout. Besides, the Potency result in assay [7] and in assay [9] was “inactive” in each case. In addition, the max response in assay [5] is 8.88%.
With `CCN(CC)CCOc1ccccc1C(=O)CCc1ccccc1`, the Potency entry in [1], in assay [2], in assay [4], in assay [6], in [7] and in assay [10] was “inactive” in each case. For the same compound, the Potency entry in assay [9] was “inactive”. Also, the Potency in [3] and in assay [5] was 10.7 µM (active) throughout.
For `CNc1c2c(nn1C)CCCC2`, the Potency entry in [1], in assay [2], in assay [3], in assay [4], in assay [6] and in [8] was “inactive” throughout. Besides, the Potency entry in [7] and in assay [9] was “inactive” each time. For the same compound, the max response in assay [5] is -3.57%.
As for `CC(=O)OCCC1CCCCC1`, the Potency entry in assay [1], in assay [2], in [3], in assay [4], in [6] and in [7] was “inactive” throughout. In assay [5], the max response is 6.39%.
As for `Cc1c[nH]c2ccccc12`, the Potency result in assay [1], in assay [2], in assay [3], in assay [4], in [6] and in assay [8] was “inactive” each time. For the same compound, the Potency result in assay [7] and in assay [9] was “inactive” in each case. In addition, the max response in assay [5] was 17.2%.
Regarding `O=C(c1ccccc1)C1CCC1`, the Potency result in [1], in [3], in assay [4] and in assay [7] was “inactive” in each case. In addition, the Potency in [2] was 24.5 µM (active); in [6] it was 24.5 µM (active); in assay [8], 38.9 µM (active); in assay [9], 27.5 µM (active). Further, the max response in assay [5] is 13.2%.
As for `[Cl][Nd]([Cl])[Cl]`, the Potency result in [1], in assay [2], in assay [3], in assay [4], in assay [6] and in assay [8] was “inactive” in each case. For the same compound, the Potency result in assay [7], in [10] and in assay [9] was “inactive” each time. Moreover, in assay [5], the max response is 2.18%.
On to `CNC1CCCN(c2c(F)cc3c(=O)c(C(=O)O)cn(C4CC4)c3c2OC)C1` (centres undefined), for which the Potency entry in [1], in assay [2], in [3], in assay [4], in [6] and in [7] was “inactive” each time. For the same compound, the Potency result in [10] and in [9] was “inactive” each time. Further, in assay [5], the max response is -1.56%.
Regarding `Cc1cn([C@H]2C[C@H](F)[C@@H](CO)O2)c(=O)[nH]c1=O`, the Potency entry in assay [1], in [2], in assay [3], in [4], in assay [6] and in [7] was “inactive” in each case. In addition, the Potency entry in assay [10] and in assay [9] was “inactive” in each case. In addition, the max response in assay [5] was 16.7%.
Regarding `CC1CCCC(=O)C1=O` (centres undefined), the Potency entry in [1], in assay [2], in assay [3], in assay [4], in assay [6] and in [7] was “inactive” throughout. Besides, the max response in [5] is 4.99%.
For `CC1=C2[C@@H]([C@H](C)CC[C@H]2/C=C(\C)C(=O)O)[C@H](O)C1`, the Potency result in [1], in assay [2], in [3], in assay [4], in assay [6] and in assay [8] was “inactive” throughout. In addition, the Potency entry in [7] and in [9] was “inactive” each time. Besides, in assay [5], the max response was -2.63%.
With `CC(C)C1CCC(C(=O)N[C@H](Cc2ccccc2)C(=O)O)CC1` (some centres undefined), the Potency entry in [1], in [2], in assay [3], in assay [4], in assay [6] and in assay [8] was “inactive” in each case. Also, the Potency result in [7] and in assay [9] was “inactive” throughout. For the same compound, the max response in assay [5] is 3%.
`O=C(O)CNC(=O)c1ccccc1I`: the Potency entry in assay [1], in assay [2], in assay [3], in assay [4], in assay [6] and in [7] was “inactive” throughout. Further, the Potency entry in assay [10] and in [9] was “inactive” throughout. Besides, the max response in assay [5] was 6.48%.
As to `CC(C)(C)NCC(O)COc1cccc2c1C[C@H](O)[C@H](O)C2` (some centres undefined), the Potency entry in [1], in assay [2], in assay [3], in assay [4], in [6] and in [7] was “inactive” throughout. The Potency result in assay [10] and in [9] was “inactive” each time. For the same compound, the max response in assay [5] is 4.53%.
For `Cc1ccc(N(CC2=NCCN2)c2cccc(O)c2)cc1`, the Potency result in assay [1], in assay [2], in assay [3], in assay [4], in assay [6] and in assay [8] was “inactive” each time. For the same compound, the Potency entry in [7] and in assay [9] was “inactive” each time. Besides, the max response in assay [5] is -23.3%.
With `CCc1ccc(C)cc1`, the Potency entry in [1], in [2], in assay [3], in [4], in assay [6] and in [7] was “inactive” in each case. For the same compound, the Potency result in assay [10] and in [9] was “inactive” in each case. Further, in [5], the max response was 11.4%.
Take `CCC(CO)(CO)CO`: the Potency result in [1], in assay [2], in [3], in assay [4], in assay [6] and in [7] was “inactive” each time. For the same compound, the Potency result in assay [10] and in assay [9] was “inactive” in each case. For the same compound, the max response in assay [5] was 5.95%.
On to `CCCCCCCCCCCCCOC(=O)CCSCCC(=O)OCCCCCCCCCCCCC`, for which the activity change, negative = cytotoxic in [1] is 6.27% [at 15.8 µM]; in [7], 0.647% [at 15.8 µM]. The cytotoxicity increase is 7.8% [at 15.8 µM] in [2], -0.0072% [at 15.8 µM] in [8] and -4.11% [at 15.8 µM] in [9]. For the same compound, the activity change, negative = cytotoxicity in assay [3] was -1.74% [at 15.8 µM]. Moreover, the viability change, negative = cytotoxic in assay [4] was -12% [at 15.8 µM]. Also, in assay [5], the max response is -0.06%. In addition, the activity change in [6] is 16% [at 15.8 µM, stronger effect = higher value].
As for `CCOC(=O)Oc1ccc(CCNC(=O)[C@H](CCSC)NC(C)=O)cc1OC(=O)OCC`, the Potency result in assay [1], in assay [2], in assay [3], in assay [4], in assay [6] and in [8] was “inactive” each time. The Potency entry in assay [7] and in [9] was “inactive” in each case. Besides, the max response in [5] is 14.4%.
As to `CC(C)Cc1ccc(CC(=O)O)cc1`, the Potency result in [1], in assay [3], in assay [4] and in assay [7] was “inactive” throughout. The Potency was 15.1 µM (active) in [2], 10.7 µM (active) in assay [6], 19 µM (active) in [10] and 21.3 µM (active) in assay [9]. Moreover, the max response in [5] is 4.43%.
With `CC(=O)OC(C)C[N+](C)(C)C` (centres undefined), the Potency result in [1], in assay [2], in assay [3], in assay [4], in assay [6] and in assay [7] was “inactive” in each case. Besides, the Potency result in assay [10] was “inactive”. For the same compound, the max response in [5] was -1.13%.
With `C=CC(=O)O`, the Potency result in assay [1], in assay [2], in assay [3], in assay [4], in assay [6] and in [7] was “inactive” each time. In addition, the Potency entry in assay [10] and in assay [9] was “inactive” each time. Also, the max response in assay [5] was -0.787%.
Turning to `CCCCC[C@H](O)/C=C/[C@H]1[C@H](O)CC(=O)[C@@H]1C/C=C\CCCC(=O)O`, the Potency entry in assay [1], in [2], in assay [3], in [4], in assay [6] and in assay [7] was “inactive” in each case. For the same compound, the Potency entry in assay [10] and in assay [9] was “inactive” each time. Further, the max response in [5] is 19.7%.
On to `Nc1ccc(S(=O)(=O)NCc2ccccc2)cc1`, for which the Potency entry in assay [1], in assay [2], in assay [3], in assay [4], in assay [6] and in assay [7] was “inactive” in each case. Besides, the Potency result in assay [9] is “inactive”. The max response in assay [5] is -2.82%.
As for `Nc1ccc(N=Nc2ccc(N)cc2)cc1`, the Potency entry in [1], in assay [2], in assay [3], in assay [4], in assay [8] and in assay [7] was “inactive” in each case. Besides, the Potency entry in assay [10] and in [9] was “inactive” in each case. Further, in [5], the max response was -7.32%.
With `CCC1CCC(CCC(=O)O)C1` (centres undefined), the Potency result in assay [1], in [2], in assay [3], in assay [4], in [8] and in assay [7] was “inactive” each time. For the same compound, the Potency result in assay [10] and in [9] was “inactive” each time. The max response in assay [5] is -15.6%.
For `O=c1[nH]c2cc(C(F)(F)F)c(N3CCOCC3)cc2n(CP(=O)(O)O)c1=O`, the Potency result in [1], in [2], in assay [3], in assay [4], in assay [6] and in assay [7] was “inactive” each time. The Potency result in assay [10] and in [9] was “inactive” each time. In assay [5], the max response was 8.28%.
Take `Cc1cc(CCC(=O)OCCOCCOCCOC(=O)CCc2cc(C)c(O)c(C(C)(C)C)c2)cc(C(C)(C)C)c1O`: the Potency result in [1], in assay [2], in assay [3], in [4], in assay [6] and in assay [7] was “inactive” in each case. Also, the Potency result in assay [10] and in [9] was “inactive” throughout. Besides, in assay [5], the max response was 6.66%.

For the origin of these results see PubChem BioAssay (Tox21).
